Compound activity from PubChem BioAssay.
This is a sample that favours compounds with a hit; in the whole collection about 4.3% have one here.
GRIN3A LBD mod = binders of NR3A ligand-binding domain, primary screen, biophysical, differential scanning fluorimetry, uHTS. Glutamate receptor ionotropic, NMDA 3A (GRIN3A) ligand-binding domain. NR3A LBD differential scanning fluorimetry, Tm shift; 0% = protein alone, 100% = glycine-bound protein. Tm shift relative to glycine control, % at 25 µM. 2.5% of 340,000 active. AID 1259313, 2017;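 active means melting temperature shift of at least 10% of the positive control shift, at one fixed dose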
ADAM17 inh = ADAM17 inhibitors, primary screen, biochemical, QFRET; inhibition, % at 6.95 µM; recombinant ADAM17, EDANS/DABCYL FRET peptide cleavage; 0.83% of 370,000 active;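 active means inhibition above the mean of compounds lying between control limits plus 3 SD, set per campaign, cut at about 8.5% in these data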;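 further: 0% = DMSO-only wells as the low control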
FAS-TE inh = FAS thioesterase domain inhibitors, primary screen, biochemical, fluorescence intensity, uHTS; recombinant FAS-TE, OMFH fluorogenic substrate, fluorescence endpoint; inhibition, % at 15 µM; 0.67% of 360,000 active; AID 602261, 2012;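 active means compounds whose normalised, plate-corrected inhibition of enzyme fluorescence in the single-dose primary screen is 50% or more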;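 further: 0% = DMSO with enzyme and 100% = substrate without enzyme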
ADAM10 inh = human ADAM10 inhibitors, primary screen, biochemical, QFRET, HTS; AID 720582, 2013; inhibition, % at 7 µM; recombinant ADAM10, EDANS/DABCYL FRET peptide cleavage, 3 h; 0.62% of 370,000 active;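 active means inhibition above a per-campaign cutoff equal to the mean of compounds falling between control-based bounds plus 3 SD, cut at about 20% in these data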;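 further: 0% = DMSO wells while the 100% control is not disclosed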
Target sequence (O14672 214-748 limits assumed): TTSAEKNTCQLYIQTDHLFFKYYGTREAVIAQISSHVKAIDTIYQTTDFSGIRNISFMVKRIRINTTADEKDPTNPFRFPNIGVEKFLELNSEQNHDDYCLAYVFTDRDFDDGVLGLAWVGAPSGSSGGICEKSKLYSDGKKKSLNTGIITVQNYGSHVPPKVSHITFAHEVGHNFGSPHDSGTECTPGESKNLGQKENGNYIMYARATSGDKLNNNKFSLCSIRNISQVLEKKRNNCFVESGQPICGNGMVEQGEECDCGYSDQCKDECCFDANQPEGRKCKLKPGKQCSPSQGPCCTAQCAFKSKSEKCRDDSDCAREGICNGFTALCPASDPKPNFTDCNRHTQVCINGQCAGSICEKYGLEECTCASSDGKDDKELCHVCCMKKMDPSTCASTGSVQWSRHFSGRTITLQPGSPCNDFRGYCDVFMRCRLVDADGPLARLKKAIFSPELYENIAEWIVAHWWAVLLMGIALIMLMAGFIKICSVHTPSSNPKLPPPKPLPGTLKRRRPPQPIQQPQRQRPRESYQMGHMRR
sPLA2-III inh = human group III sPLA2 inhibitors, primary screen, biochemical, QFRET, BODIPY PC-A2 liposome substrate | Group 3 secretory phospholipase A2 (Homo sapiens), Q9NZ20 | QFRET BODIPY PC-A2 liposome hydrolysis, fluorescence | inhibition, % at 12.2 µM | 0.56% of 370,000 active | AID 743126, 2013;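 active means inhibition above mean plus 3 SD of compounds lying within the high and low control bounds, cut at about 19% in these data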;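 further: 0% = median of test compound wells and 100% = no enzyme DMSO wells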
ADAM10 confirm = human ADAM10 inhibitors, confirmation, biochemical, QFRET, triplicate | 1% of 2,100 active | shares compounds with ADAM10 inh | ADAM10 QFRET peptide cleavage, EDANS fluorescence | inhibition, % at 6.95 µM;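 active means inhibition above about 20% chosen separately for each screening run, limit read from the data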;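 further: 0% = DMSO wells and 100% = marimastat wells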
ADAM17 ctr = ADAM17 inhibitors, counter-screen for ADAM10 exosite inhibitor project, biochemical, QFRET, high throughput; 0.5% of 2,100 active; ADAM17 QFRET peptide cleavage, EDANS fluorescence; shares compounds with ADAM10 inh; inhibition, % at 6.95 µM;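 active means mean triplicate inhibition above the solvent-only control wells' mean plus 3 SD, cut at about 12% in these data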;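 further: 0% = DMSO wells and 100% = marimastat wells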
ADAM10 counter = ADAM10 inhibitors, counter-screen for ADAM17 exosite inhibitor project, biochemical, FRET, human ADAM10 | shares compounds with ADAM17 inh | recombinant ADAM10, EDANS/DABCYL FRET peptide cleavage, 3 h | inhibition, % at 6.95 µM | 47% of 2,900 active | AID 743256, 2014;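 active means mean inhibition over the triplicate runs exceeds the activity threshold set in the earlier primary screen, cut at about 20% in these data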;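 further: 0% = DMSO wells and 100% = marimastat wells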
ADAM17 confirm = ADAM17 inhibitors, hit retest, confirmation, biochemical, QFRET peptide cleavage; shares compounds with ADAM17 inh; recombinant ADAM17, EDANS/DABCYL QFRET peptide cleavage; inhibition, % at 6.95 µM; 65% of 2,900 active; AID 743257, 2014;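 active means mean inhibition across replicates above the hit cutoff set in the primary screen, cut at about 8.5% in these data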;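 further: 0% = DMSO wells and 100% = marimastat wells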
* hit, by the source's call; . = no result given; ! = a repeat was not active.

SMILES	GRIN3A LBD mod	ADAM17 inh	FAS-TE inh	ADAM10 inh	sPLA2-III inh	ADAM10 confirm	ADAM17 ctr	ADAM10 counter	ADAM17 confirm
COc1ccc(C(C)(C)C)cc1NC(=O)Nc1ccc2c(c1)OCO2	8.4	10.1*	32.3	23.5*	0.0	5.0	1.5	41.3*	24.2*
Cc1ccc2c(c1)N(CCCC(=O)NCc1cccs1)C(=O)CO2	.	-1.1	.	-7.2	1.4	.	.	.	.
CC(C)(C)OC(=O)CNC(=O)c1[nH]cnc1C(=O)NC(c1ccccc1)c1ccccc1	-9.0	15.8*	22.0	26.8*	-14.3	4.9	1.8	23.6*	14.0*
C[C@H](NC(=O)c1nc[nH]c1C(=O)NC(c1ccccc1)c1ccccc1)C(=O)OC(C)(C)C	-13.0	13.6*	26.1	24.4*	-7.2	3.5	2.3	43.1*	24.0*
COc1ccc(NC(=S)NNC(=O)c2ccccc2OC(F)F)cc1	-0.5	2.1	-8.0	9.1	18.3	.	.	.	.
CCCN1CCS(=O)(=O)N(Cc2cn(Cc3ccc(OC)cc3)nn2)C(C(=O)OC)C1 (configuration not stated)	.	-4.7	.	-4.5	2.5	.	.	.	.
CCOC(=O)c1c(CSc2ccc(C)cc2)oc2ccc(O)cc12	5.3	12.7*	24.9	30.4*	-47.5	12.4	4.3	46.0*	18.9*
CNC(=O)CCc1[nH]c2ccccc2c1Sc1ccccc1	-3.8	9.1*	2.5	19.8*	-16.1	1.0	0.2	4.4	3.3
COc1ccc(-c2ccc3c(n2)CCCN3S(=O)(=O)c2ccccc2)cc1	.	-3.0	.	-12.6	3.1	.	.	.	.
COc1ccccc1COC(=O)c1cccc(S(=O)(=O)N2CCCC2)c1	-0.1	1.5	21.4	7.4	-19.8	.	.	.	.
COc1cccc(Nc2ncccc2C(=O)Nc2ccccc2)c1	0.5	18.6*	29.9	28.5*	-34.9	2.3	1.2	11.5	7.7
O=C(Nc1cc(Cl)ccc1O)C1CC(c2c(F)cccc2Cl)=NO1 (configuration not stated)	-0.2	9.6*	8.8	25.9*	-67.5	8.9	3.6	18.8	11.7*
COc1ccccc1C(=O)NC1CCCCN(Cc2ccc(OC(F)(F)F)cc2)C1=O (configuration not stated)	.	2.9	.	-0.7	3.7	.	.	.	.
Cc1cc2c(c(=O)o1)[C@@]1(C(=O)N(c3ccccc3)c3ccccc31)C1=C(CCCC1=O)O2	.	-3.1	.	-3.1	1.2	.	.	.	.
COc1ccc(C(C(=O)NC2CCCCC2)N(C(=O)c2sc(C)nc2C)c2ccccc2C)cc1 (configuration not stated)	-0.2	9.6*	40.4	19.8*	-8.7	1.6	-0.2	2.8	3.8
Cc1ccc(S(=O)(=O)N(C)c2ccc(OCC(=O)Nc3nc4ccccc4s3)cc2)cc1	-6.1	18.5*	20.1	29.2*	-27.1	10.0	3.2	23.3*	15.7*
Cc1ccc(NC(=O)c2cc(NC(=O)/C=C\C(=O)O)ccc2N2CCCCC2)cc1	-2.5	18.6*	7.5	23.9*	-3.7	9.0	2.4	-10.0	1.4
Cc1ccc(S(=O)(=O)Nc2ccccc2)cc1[N+](=O)[O-]	-1.0	-3.5	2.7	-0.4	-12.4	.	.	.	.
CCC(CC)C(=O)Nc1c(C(=O)N2CCN(c3ccccc3)CC2)oc2ccccc12	-1.9	9.3*	15.2	-6.3	10.6	.	.	3.0	3.9
CCCc1nc2ccccc2c(C(=O)OCC(=O)Nc2ccc(S(=O)(=O)N3CCOCC3)cc2)c1CC	17.8*	17.5*	28.0	40.2*	-43.5	10.3	4.0	29.8*	18.4*
COc1ccc(NC(=O)C(OC)c2ccccc2)cc1Cl (configuration not stated)	-0.2	-2.8	-5.4	-3.3	5.8	.	.	.	.
COC(=O)[C@]12C[C@H](CC(=O)NCC34CC5CC(CC(C5)C3)C4)C(=O)N(Cc3ccco3)C1=C[C@H](C(C)(C)C)O[C@@H]2C	.	4.1	.	15.1	-13.5	.	.	.	.
CC(C)C[C@H](NC(=O)c1nc[nH]c1C(=O)NCC(=O)OCc1ccccc1)C(=O)OCc1ccccc1	-13.9	23.8*	23.6	45.0*	-25.3	6.4	2.3	36.3*	20.6*
COc1ccc(C(=O)C2CCN(c3ncnc4sccc34)CC2)cc1	.	-2.0	.	0.3	-5.9	.	.	.	.
COc1ccc(-c2cc(-c3nnc(SCC(=O)Nc4nccs4)n3N)[nH]n2)cc1	.	-2.0	.	-0.7	-34.6	.	.	.	.
CCc1nc2ccc(C(=O)NCc3ccc4c(c3)OCO4)cn2c1N(C)Cc1ccc(OC)cc1	.	18.7*	14.6	29.7*	-0.5	4.1	1.2	23.9*	14.8*
O=C(Nc1nc(-c2ccc(S(=O)(=O)N3CCOCC3)cc2)cs1)c1ccccc1	-2.9	10.8*!	22.5	21.0*!	-10.9	9.6	4.7	-0.2	7.0
COc1ccc(-c2cc(C3CCN(c4ccc(C(C)=O)cc4[N+](=O)[O-])CC3)[nH]n2)cc1	-0.3	12.9*	22.0	32.7*	-52.9	.	.	32.0*	18.6*
Nc1cc(OC(=O)c2c(F)cccc2Cl)nn1S(=O)(=O)c1ccccc1	-10.0	11.8*	10.7	28.0*	-23.6	7.1	1.9	18.3	11.2*
CSc1nn(CCC#N)c(=O)[nH]c1=O	.	-7.5	.	2.9	13.3	.	.	.	.
